This is a sample that favours compounds with a hit; in the whole collection about 8.9% have one here.
KB-3-1 cytotox – qHTS assay for MDR1-selective chemotherapeutics: Primary screen using the parental adenocarcinoma cell KB-3-1. KB-3-1 viability, CellTiter-Glo ATP luminescence, 72 h. Potency, µM (titrated, usually from 46.1 µM), actives largely listed as cytotoxic. 1.4% of 400,000 active. AID 1347075, 2019; also: potency is read from the fitted curve at half-maximal effect; % is scaled to controls: 0 for no effect and ±100 for the full control effect; nearly all actives have a fitted effect of over 60% in size
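Multi-concentration cytotoxicity screen in KB-3-1 cells grown in DMEM lacking phenol red with 10% FBS. After 72 h at 37 °C with compound, ATP-dependent luminescence was recorded.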
MCF10A rerep – A quantitative high throughput screen for small molecules that induce DNA re-replication in MCF 10a normal breast cells. Potency, µM (doses to about 46.1 µM), without a hit: at the top dose activity, positive = re-replication, actives largely listed as activators. 2.9% of 350,000 active. AID 624296, 2012. MCF 10A DNA re-replication, Hoechst nuclear intensity, 48 h; also: potency is read from the fitted curve at half-maximal effect; % of control where 0% means no effect; nearly all actives have a fitted effect of over 50% in size
DRD3 agonist – qHTS of D3 Dopamine Receptor Agonist: qHTS; D(3) dopamine receptor (Homo sapiens), P35462; D3R DiscoveRx beta-arrestin cells, luminescence, 90 min; max activation, %; 0.58% of 410,000 active; in the data active = max activation above about 30%; also: 0% is about no effect
Target sequence (P35462 whole entry, looked up): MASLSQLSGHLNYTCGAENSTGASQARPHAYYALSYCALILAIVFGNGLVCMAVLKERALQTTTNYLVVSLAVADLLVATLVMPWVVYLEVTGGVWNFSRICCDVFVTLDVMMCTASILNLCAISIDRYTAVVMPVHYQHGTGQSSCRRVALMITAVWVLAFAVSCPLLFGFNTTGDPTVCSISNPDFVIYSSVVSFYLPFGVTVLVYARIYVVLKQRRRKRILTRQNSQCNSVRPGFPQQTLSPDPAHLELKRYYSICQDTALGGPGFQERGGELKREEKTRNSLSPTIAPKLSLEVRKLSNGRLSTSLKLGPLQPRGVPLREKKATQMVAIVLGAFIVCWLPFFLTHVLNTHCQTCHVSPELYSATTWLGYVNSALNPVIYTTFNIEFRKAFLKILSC
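Agonist mode: compounds and dopamine controls were applied to plated cells for 90 min at 37 degrees C after an overnight attachment at 1500 cells/well. Luminescent read-out followed 30 - 60 minutes at room temperature with DiscoveRx detection reagent.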
KB-V1 MDR tox – qHTS assay for MDR1-selective chemotherapeutics: Primary screen using the drug-selected MDR subline cells KB-V1; AID 1347076, 2019; Potency, µM (series often up to 46.1 µM), hits mostly cytotoxic; 3.4% of 400,000 active; KB-V1 MDR cells viability, CellTiter-Glo, 72 h; also: potency is read from the fitted curve at half-maximal effect; % is scaled to controls: 0 for no effect and ±100 for the full control effect; nearly all actives have a fitted effect of over 60% in size
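In this primary screen, KB-V1 cells overexpressing P-gp are incubated with library compounds (lowest to highest concentration) for 72 h at 37 degrees C before a luminescent ATP viability read.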
D3 antag – qHTS of D3 Dopamine Receptor Antagonist: qHTS; D(3) dopamine receptor (Homo sapiens), P35462; D3R cells, DiscoveRx beta-arrestin luminescence, antagonist mode; active compounds read low; max response, negative = inhibition, %; 2.5% of 360,000 active; AID 652054, 2013; in the data active = max response below about -50%; inconclusive = no clear call, values can overlap the other calls; also: % is scaled to controls: 0 for no effect and ±100 for the full control effect
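Cells plated overnight at 1500 cells/well, then exposed to library compounds with dopamine controls for 90 minutes at 37 degrees C. DiscoveRx reagent added for 30–60 minutes at room temperature; luminescence read, quantitative HTS format.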
SW480 rerep – A quantitative high throughput screen for small molecules that induce DNA re-replication in SW480 colon adenocarcinoma cells; Potency, µM (highest dose often 46.1 µM), without a hit: at the top dose re-replication activation, usual class: activators; SW480 DNA re-replication, Hoechst DNA content imaging, 48 h; 1.8% of 340,000 active; also: potency is read from the fitted curve at half-maximal effect; % of control where 0% means no effect; nearly all actives have a fitted effect of over 55% in size
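Compounds, transferred as 23 nL by pin tool, were incubated with cells for 48 hr; DNA content per nucleus was then quantified by Hoechst staining and fluorescence plate imaging.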
An asterisk follows results filed as active; i = inactive; ? = inconclusive; nt = not tested or not shown; [ ] = another dose, or the depositor's remark. Unless noted, calls follow the shape of the dose curve; as a rule, active = well fitted curve in the direction sought with a large enough effect; inconclusive = small, poorly fitted or top-dose-only effect, or another doubt; inactive = no such curve, though single readings can be large; an effect the other way counts as inactive or inconclusive.

SMILES	KB-3-1 cytotox	MCF10A rerep	DRD3 agonist	KB-V1 MDR tox	D3 antag	SW480 rerep
Cc1ccc(C2(C)NC(=O)N(CC(=O)c3ccc(Cl)s3)C2=O)cc1 (centres undefined)	i	0%	1	21µM*	-12	-3%
O=S1(=O)c2ccccc2N(Cc2ccccc2)c2ccccc21	i	nt	-10	i	nt	nt
CCc1nnc2c(NCc3ccccc3OC)nc3ccccc3n12	i	nt	-10	i	nt	nt
COc1ccc(C(C)NC(=O)c2ccc([N+](=O)[O-])cc2)cc1OC (centres undefined)	i	8%	-16	21µM*	-14	-40%
CC(C)(C)OC(=O)N1CCC(c2nnc(SCc3cccc(Cl)c3)o2)CC1	i	nt	-7	18µM*	nt	nt
Cc1cccc(NC(=O)CN(C)CC(=O)NC(c2ccccc2)c2ccccc2)c1C	i	0%	3	3.3µM*	22	-3%
CCCCC1C(=O)N(c2ccccc2)N(c2ccc(O)cc2)C1=O (centres undefined)	i	?	-9	i	-74*	?
O=C(Nc1c(-c2ccc3c(c2)OCO3)[nH][nH]c1=O)c1ccccc1	i	nt	-8	i	-92*	nt
O=C(Nc1ccccc1)N1CCc2c([nH]c3ccccc23)C1C(F)(F)F (centres undefined)	i	?	-9	?	-23	?
Cc1ccccc1NC(=O)c1ccc(NS(=O)(=O)c2cc(C(C)(C)C)cc(C)c2C)cc1	?	?	-26	?	-57*	-5%
CN(Cc1nc(-c2ccncc2)no1)S(=O)(=O)c1ccc(Cl)cc1	i	-6%	1	15µM*	?	-5%
CN(C)S(=O)(=O)c1ccc2c(c1)N(CC(=O)NCc1cccc(Br)c1)C(=O)CS2	i	nt	-12	i	nt	nt
COc1ccc(C2CC(=O)N(C)c3ccccc3S2)cc1OC (centres undefined)	i	?	0	?	2	-1%
COc1ccc(Oc2nc(-c3ccccn3)ncc2OC)cc1	i	-9%	-22	i	?	-7%
O=C(NC(c1ccccc1)c1cnccn1)C1CCN(CCOc2ccc(Cl)cc2Cl)CC1 (centres undefined)	i	nt	-13	i	-84*	nt
Cc1cn([C@@H](CCCCN)C(=O)NCCCCCCCCCCC(=O)N2CCNCC2)nn1	i	-22%	2	i	15	-11%
CSc1nc(-c2ccc(F)cc2)cc(=O)[nH]1	i	0%	-19	i	2	9.2µM*
Fc1cc2nccnc2cc1N1CCSCC1	i	-3%	1	i	20	-8%
Cc1cc2ncn(-c3ncnc4scc(-c5ccccc5)c34)c2cc1C	i	24%	5	4.1µM*	10	-1%
OC1CCCN(c2c3c(nc4cc(-c5cccc(Cl)c5)nn24)CCC3)C1 (centres undefined)	i	-5%	-10	16µM*	-24	6%
CCOc1ccc(S(=O)(=O)Nc2cc(Cl)ccc2OC)c2cccnc12	i	nt	0	?	nt	nt
N#Cc1c(NC(=O)C2CCCO2)sc2c1CCCCCC2 (centres undefined)	i	?	-20	18µM*	-27	?
N#Cc1ccccc1OCC(=O)N1CCN(c2ccccc2)CC1	i	nt	1	i	nt	nt
O=C(NC1(C(F)(F)F)N=C(c2ccccc2)NC1=O)c1ccc(Cl)cc1Cl (centres undefined)	i	-5%	-15	18µM*	43	4%
CCN(CC)c1ccc2cc(-c3nc(-c4ccc(OC)cc4)cs3)c(=O)oc2c1	i	?	33*	18µM*	102	1.8µM*
SMILES	KB-3-1 cytotox	MCF10A rerep	DRD3 agonist	KB-V1 MDR tox	D3 antag	SW480 rerep
CCCC(=O)Nc1ccc(-c2nc3ncccc3o2)cc1C	i	nt	-8	i	nt	nt
O=C(Nc1ccccc1)N1CCSc2cc(Cl)ccc21	i	7%	2	i	4	0%
COc1cc(/C=N/NC(=O)c2ccc(N(C)S(=O)(=O)c3ccccc3)cc2)cc(OC)c1OC	i	1%	5	?	8	-74%
O=C(Nc1nc(N2C(=O)c3ccccc3C2=O)n(-c2ccccc2)n1)c1ccc(F)cc1	i	-1%	12	i	-55*	-9%
COc1ccccc1N1CCN(CCCN=C2CC(=O)N(C)C(=O)N2C)CC1	i	-13%	-62	i	-56*	-70%
COC(=O)CNC(c1ccccc1)c1cc(Br)ccc1NC(=O)c1cc(OC)c(OC)c(OC)c1 (centres undefined)	i	nt	-6	i	nt	nt
COc1ccc(NS(=O)(=O)c2cccc(NC(=O)c3ccc(S(=O)(=O)N4CCCCCC4)cc3)c2)cc1	21µM*	?	-2	?	-17	-3%
c1ccc(SCCOCCN2CCOCC2)cc1	?	-4%	-20	i	-7	1%[9.22 µM]
Cn1nnc(NC(=S)NC(=O)Cc2ccccc2)n1	i	9%	-12	i	-64*	-19%
CN(C)CCNC(=O)CN1C(=O)COc2ccc(S(=O)(=O)N3CCCC3)cc21	i	nt	0	i	nt	nt
CSCCC(NC(=O)c1cccc(S(=O)(=O)N2CCOCC2)c1)C(=O)Nc1ccc(F)cc1 (centres undefined)	i	-6%	-10	i	-24	112%
C(=C\c1ccccc1)/CN1CCN(C(c2ccccc2)c2nnnn2C2CCCCC2)CC1 (centres undefined)	i	nt	-14	?	-91*	nt
O=C(CCN1CCN(c2ccccc2)CC1)NNC(=O)c1ccccc1	i	nt	8	i	-54*	nt
CCc1ccc(NC(=O)c2cc3nc(-c4ccc(C)cc4)cc(C(F)(F)F)n3n2)cc1	i	nt	6	i	nt	nt
CCOc1ccccc1NC(=O)CSc1nc2ccccc2c2nc(CCn3cncc3C)nn12	i	nt	0	i	nt	nt
O=C(C1CCC1)N1CCc2cc(S(=O)(=O)NCCN3CCN(c4ccccc4F)CC3)ccc21	?	?	67*	?	-28	29%
CCCCC(c1nnnn1CC1CCCO1)N1CCN(Cc2ccccc2)CC1 (centres undefined)	i	17%	-6	i	-78*	2%
